# PubChem BioAssay (NCI)
# The panel holds about 83,000 compounds, 20% with a hit somewhere; the sample as a whole holds those more often.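 Note: values are percent growth. 100 is the growth of untreated cells, values between 100 and 0 indicate rising inhibition; between -100 and 0 indicates cell death.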 A number with no mark means an inactive call. The source made the active and inactive calls. How the source made its calls: active means growth percent below 10; inactive means the rest.
# Tested on: DU-145 prostate
# Assay: NCI-60 one-dose screen, 48 h (100 = growth as untreated, 0 = no growth, -100 = all killed)
# Settings: 10 µM unless noted
row,Structure (SMILES),growth
1,O=C(CSc1nc2ccccc2c(=O)[nH]1)Nc1ccccc1C(=O)O,129%
2,Cn1cc(-c2cc(N)n3nc(-c4c[nH]c5ccccc45)cc3n2)c2ccccc21,-89.1% (active)
3,Cc1cccc(/C=C/c2ccc(NC(=S)NCCCCN(C)C)cc2)c1,-82.7% (active)
4,Cc1ccc(N=Nc2c(N)nn3c(-c4cc5ccccc5oc4=O)ccnc23)cc1,43.7%
5,O=C(Nc1nc2ccccc2s1)Nc1ccccc1Cl,99.9%
6,COc1ccc(NC(=O)CSc2nnc(-c3ccc(-c4nc5ccc(Cl)cc5[nH]4)cc3)o2)cc1,8.29% (active)
7,O=C1Nc2cc(-c3ccc(NS(=O)(=O)c4ccc(C(F)(F)F)cc4)cc3)ccc2/C1=C/c1ccc[nH]1,40.6%
8,COc1ccc(Nc2nnc(-c3c[nH]c4ccccc34)o2)cc1,95.8%
9,Cn1cc(-c2cc(N)n3nc(-c4c[nH]c5ccc(F)cc45)cc3n2)c2cccnc21,-75.7% (active)
10,O=C(NN1C(=O)/C(=C/C=C/c2ccc([N+](=O)[O-])o2)SC1=S)c1ccc([N+](=O)[O-])cc1,-100% (active)
11,CN1C(=O)/C(=C/c2ccco2)S/C1=N/c1nccs1,107%
12,N#C/C(=C/c1ccc([N+](=O)[O-])cc1)c1nnc(NC(=O)c2ccc(-n3c(=O)[nH]c4ccccc4c3=O)cc2)s1,83.1%
13,O=C(CSc1nnc(-c2ccc(-c3nc4ccc(Cl)cc4[nH]3)cc2)o1)Nc1ccccc1,6.69% (active)
14,Cc1cccc(NCC(=O)N2CCN(c3ncnc4c3cnn4-c3ccccc3)CC2)c1,75.4%
